In PubChem BioAssay (Tox21):
Inconclusive results are not listed. Activity calls are given as the source filed them. Calls come from the whole dose curve.

Assay: p53 small molecule agonists, cell-based qHTS assay with rat liver microsomes: qHTS cell viability counter screen (AID 1963580); note: nearly all actives have a fitted effect of over 45% in size
Conditions: p53RE-bla HCT-116 + rat microsomes, ATP viability, 16 h; series mostly up to 66 µM; activity change, negative = cytotoxicity: at the top concentration
Source text: National Center for Advancing Translational Sciences [NCATS]
Division of Preclinical Innovation [DPI]
U.S. Environmental Protection Agency [EPA]
National Institutes of Environmental Health Sciences [NIEHS]
National Toxicology Program [NTP]
U.S. Food and Drug Administration [FDA]
p53, a tumor suppressor protein, is activated following cellular insult, including DNA damage and other cellular stresses. The activation of p53 regulates cell fate by inducing DNA repair, cell cycle arrest, apoptosis, or cellular senescence. The activation of p53, therefore, is a good indicator of DNA damage and other cellular stresses. The CellSensor p53RE-bla HCT-116 cell line contains a stably integrated beta-lactamase reporter gene under control of the p53 response elements. The activation of the reporter gene under culture conditions can be detected by fluorescence intensity. This cell line was used to screen the Tox21 10K compound library in the condition of presence of rat liver microsomes and to identify agonists that activate the p53 signaling pathway after in vitro metabolic activation (Ooka et al., Archive of Toxicology 96:1975-1987, 2022). The cytotoxicity of the Tox21 compound library against the p53 RE-bla HCT-116 cell line was tested in parallel by measuring the intra cellular ATP content in the same wells.
Tox21 Assay Protocol Summary:
The p53RE-bla cells were dispensed at 4,000cells/3ul/well in 1536-well black-clear bottom plates. After the assay plates were incubated at 37 C, 5% CO2 incubator for 5 hours, 23 nL of compounds dissolved in DMSO, positive controls or DMSO only was transferred to the assay plate. Following compound addition, 3 uL of rat liver microsomes (Molecular Toxicology, Boone, NC) at final concentration of 0.5 mg/mL and 1uL of B-Nicotinamide adenine dinucleotide 2'-phosphate (NADPH) at final concentration of 0.5 mg/mL were transferred to the assay plate. The plates were incubated at 37 C for 16 hours. 1 uL of LiveBLAzer detection mixture was added to each well and the plates were incubated at room temperature in the dark for 2 h. Fluorescence intensity at 460 and 530 nm emission and 405 nm excitation were measured by an Envision plate reader. For cell viability readout that measures cytotoxicity, 4 ul/well of CellTiter-Glo reagent was added into the assay plates using a Flying Reagent Dispenser. After 30 min incubation at room temperature, the luminescence intensity in the plates was measured using a ViewLux plate reader.
% is set by controls: 0 for no effect and ±100 for the full control effect; potency is the fitted concentration of half-maximal effect.

SMILES | activity change, negative = cytotoxicity | Potency
O=C(O)C(Br)CBr (stereo not given) | 2.04% (inactive) | –
CNC(=O)Oc1cccc(C(C)C)c1 | -13.2% (inactive) | –
NNCCO | -2.52% (inactive) | –
COc1ccc2c(c1OC)C(=O)O[C@H]2[C@@H]1c2cc3c(cc2CCN1C)OCO3 | -6.95% [at 30.3 µM] (inactive) | –
O=[N+]([O-])c1ccc(Oc2ccc(C(F)(F)F)cc2[N+](=O)[O-])cc1 | -19.7% (inactive) | –
ClSC(Cl)(Cl)Cl | -3.81% (inactive) | –
O=C1OC(CCN2CCCCC2)OC1(c1ccccc1)c1ccccc1 (stereo not given) | 7.97% [at 30.3 µM] (inactive) | –
Cc1nc(N(C)C)nc(OC(=O)N(C)C)c1C | 0.158% (inactive) | –
COP(=O)(OC)O/C(=C\Cl)c1cc(Cl)c(Cl)cc1Cl | 8.95% (inactive) | –
O.O.O.O.O.O.O.O=S(=O)([O-])[O-].[Co+2] | -5.85% (inactive) | –
CCc1cc2c(s1)-n1c(C)nnc1CN=C2c1ccccc1Cl | -4.08% [at 30.3 µM] (inactive) | –
CN1C(=O)[C@@H](NC(=O)c2cc3ccccc3[nH]2)N=C(c2ccccc2)c2ccccc21 | 0.0561% [at 30.3 µM] (inactive) | –
C[N+]1(C)[C@@H]2CC[C@H]1CC(OC(=O)C(CO)c1ccccc1)C2 (stereo not given in full) | -3.32% [at 30.3 µM] (inactive) | –
CCC1(C2=NCCN2)Cc2ccccc2O1 (stereo not given) | -2.13% [at 30.3 µM] (inactive) | –
O=C(NC(=O)c1c(F)cccc1F)Nc1ccc(OC(F)(F)C(F)OC(F)(F)F)c(Cl)c1 (stereo not given) | 4.12% [at 30.3 µM] (inactive) | –
CCCCP(CCCC)CCCC | 5.59% (inactive) | –
Oc1c(Cl)cccc1Cl | 2.7% (inactive) | –
Cc1nc(N)nc(N)n1 | -0.308% (inactive) | –
C[C@H]1CNCCc2ccc(Cl)cc21 | -5.19% [at 30.3 µM] (inactive) | –
CNNC | 1.11% (inactive) | –

SMILES | activity change, negative = cytotoxicity | Potency
O=S(=O)(NS(=O)(=O)C(F)(F)F)C(F)(F)F | -3.65% (inactive) | –
O=C(O)[C@H](O)[C@@H](O)C(=O)O | -15.6% (inactive) | –
CCCCC(CC)COC(=O)OOC(C)(C)C (stereo not given) | 14.9% (inactive) | –
CS(=O)(=O)c1ccc(C(=O)C2C(=O)CCCC2=O)c(Cl)c1COCC(F)(F)F | 12.5% (inactive) | –
O=C1CN=C(c2ccccc2)c2cc(Cl)ccc2N1CC1CC1 | -4.8% (inactive) | –
O=C(N/N=C/c1ccc([N+](=O)[O-])o1)c1cc([N+](=O)[O-])cc([N+](=O)[O-])c1O | -13.8% [at 30.3 µM] (inactive) | –
C=C(Cl)CSC(=S)N(CC)CC | -18.6% (inactive) | –
C=C(C)[C@H]1CN[C@H](C(=O)O)[C@H]1CC(=O)O | 0.449% [at 30.3 µM] (inactive) | –
N#C/C(N)=C(/N)C#N | 3.46% (inactive) | –
CCOC(=O)CC(=O)CCl | 1.95% (inactive) | –
CN1[C@@H]2CC[C@H]1CC(O)C2 (stereo not given in full) | 0.0293% (inactive) | –
CN(C)c1ccc(N=Nc2ccccc2)cc1 | 0.379% (inactive) | –
COc1ncc(F)c2nc(S(=O)(=O)Nc3c(F)cccc3F)nn12 | 6.34% [at 30.3 µM] (inactive) | –
CCOCn1c(-c2ccc(Cl)cc2)c(C#N)c(Br)c1C(F)(F)F | – | 22.9 µM (active)
CC(=O)O[C@H]1CC[C@@]2(C)C(=CC[C@@H]3[C@@H]2CC[C@]2(C)C(=O)CC[C@@H]32)C1 | 2.73% (inactive) | –
CCCOc1nn(C(=O)NS(=O)(=O)c2ccccc2C(=O)OC)c(=O)n1C | 0.657% (inactive) | –
Clc1cccc(N2CCNCC2)c1 | -3.52% [at 30.3 µM] (inactive) | –
CC(C)[C@H](C(=O)OC(C#N)c1cccc(Oc2ccccc2)c1)c1ccc(OC(F)F)cc1 (stereo not given in full) | -17% (inactive) | –
O=C1c2ccccc2C(=O)C1C(=O)C(c1ccccc1)c1ccccc1 | -1.01% [at 30.3 µM] (inactive) | –
O=[N+]([O-])C(Br)(CO)CO | 6.37% (inactive) | –
